Where “and” joins values, the source holds several entries; their conditions need not be identical. Identical values can stand only once. About 2,000 (36%) of roughly 5,500 compounds were called active. Not shown: some 18% with an inconclusive outcome. Cut-off read from the data, not from the text of the source: active = normalized growth mostly below about 0.91 (no sharp cut-off); inconclusive = no clear call, values can overlap the other calls; inactive = mostly above about 0.92. This is one part of the list.
Assay: chemical genetic growth profiling, strain panel (AID 1159580);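 note: tested at 20 µM; growth read once vehicle control cultures reached saturation at 30 °C; 1 = growth at the plate median or of vehicle wells; lower values mean less growth of the strain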
Conditions: growth OD

Measured: normalized growth

CC(=O)OCC(COC(C)=O)OC(C)=O
inactive: S. cerevisiae deletion strains, locus YAL013W, strain DEP1, stronger effect = lower value 1.01 | S. cerevisiae deletion strains, locus YBR021W, strain FUR4, stronger effect = lower value 1.02 | S. cerevisiae deletion strains, locus YBR229C, strain ROT2, stronger effect = lower value 1 | S. cerevisiae deletion strains, locus YCL029C, strain bik1, stronger effect = lower value 1.03 | S. cerevisiae deletion strains, locus YDL035C, strain GPR1, stronger effect = lower value 1.02 | S. cerevisiae deletion strains, locus YDL074C, strain BRE1, stronger effect = lower value 1.02 | S. cerevisiae deletion strains, locus YDL101C, strain DUN1, stronger effect = lower value 1.02 | S. cerevisiae deletion strains, locus YDL134C, strain PPH21, stronger effect = lower value 1.01 | S. cerevisiae deletion strains, locus YDL185W, strain tfp1, stronger effect = lower value 1.01 | S. cerevisiae deletion strains, locus YDL192W, strain arf1, stronger effect = lower value 1.02 | S. cerevisiae deletion strains, locus YDR101C, strain arx1, stronger effect = lower value 1 | S. cerevisiae deletion strains, locus YDR150W, strain NUM1, stronger effect = lower value 1.01 | S. cerevisiae deletion strains, locus YDR162C, strain NBP2, stronger effect = lower value 1.01 | S. cerevisiae deletion strains, locus YDR318W, strain mcm21, stronger effect = lower value 1.01 | S. cerevisiae deletion strains, locus YDR388W, stronger effect = lower value 1.01 | S. cerevisiae deletion strains, locus YDR502C, strain sam2, stronger effect = lower value 1 | S. cerevisiae deletion strains, locus YEL061C, strain CIN8, stronger effect = lower value 1.01 | S. cerevisiae deletion strains, locus YER110C, stronger effect = lower value 1.01 | S. cerevisiae deletion strains, locus YER155C, strain BEM2, stronger effect = lower value 0.999 | S. cerevisiae deletion strains, locus YER167W, strain BCK2, stronger effect = lower value 1.01 | S. cerevisiae deletion strains, locus YGL078C, strain dbp3, stronger effect = lower value 1.01 | S. cerevisiae deletion strains, locus YGL086W, strain mad1, stronger effect = lower value 1 | S. cerevisiae deletion strains, locus YGL248W, strain PDE1, stronger effect = lower value 1.01 | S. cerevisiae deletion strains, locus YGR078C, strain PAC10, stronger effect = lower value 1.02 | S. cerevisiae deletion strains, locus YGR135W, strain pre9, stronger effect = lower value 1.01 | S. cerevisiae deletion strains, locus YGR229C, strain SMI1, stronger effect = lower value 1.02 | S. cerevisiae deletion strains, locus YGR252W, strain gcn5, stronger effect = lower value 0.969 | S. cerevisiae deletion strains, locus YHR030C, strain SLT2, stronger effect = lower value 1.01 and 0.958 | S. cerevisiae deletion strains, locus YHR079C, strain IRE1 (second series), stronger effect = lower value 1.01 | S. cerevisiae deletion strains, locus YHR079C, strain IRE1, stronger effect = lower value 0.989 | S. cerevisiae deletion strains, locus YHR094C, strain hxt1, stronger effect = lower value 1.01 | S. cerevisiae deletion strains, locus YHR129C, strain ARP1, stronger effect = lower value 1.01 | S. cerevisiae deletion strains, locus YHR200W, strain rpn10, stronger effect = lower value 1.01 | S. cerevisiae deletion strains, locus YIL066C, strain RNR3, stronger effect = lower value 1.03 | S. cerevisiae deletion strains, locus YIL073C, strain SPO22, stronger effect = lower value 1.02 | S. cerevisiae deletion strains, locus YIL125W, strain kgd1, stronger effect = lower value 1 | S. cerevisiae deletion strains, locus YIR030C, strain dcg1, stronger effect = lower value 1.01 | S. cerevisiae deletion strains, locus YJL095W, strain BCK1, stronger effect = lower value 1.02 and 0.962 | S. cerevisiae deletion strains, locus YJL134W, strain LCB3, stronger effect = lower value 1.01 | S. cerevisiae deletion strains, locus YJL168C, strain set2, stronger effect = lower value 1.01 | S. cerevisiae deletion strains, locus YJL187C, strain SWE1 (second series), stronger effect = lower value 1.03 | S. cerevisiae deletion strains, locus YJR043C, strain POL32, stronger effect = lower value 1.02 | S. cerevisiae deletion strains, locus YJR066W, strain TOR1, stronger effect = lower value 0.936 | S. cerevisiae deletion strains, locus YJR075W, strain HOC1, stronger effect = lower value 1.03 | S. cerevisiae deletion strains, locus YKL009W, strain mrt4, stronger effect = lower value 1.02 | S. cerevisiae deletion strains, locus YKL068W, stronger effect = lower value 1 | S. cerevisiae deletion strains, locus YKL085W, strain MDH1 (second series), stronger effect = lower value 1.01 | S. cerevisiae deletion strains, locus YKL085W, strain MDH1, stronger effect = lower value 1.01 | S. cerevisiae deletion strains, locus YKL190W, strain CNB1, stronger effect = lower value 1.01 | S. cerevisiae deletion strains, locus YKR001C, strain vps1, stronger effect = lower value 1.02 | S. cerevisiae deletion strains, locus YLR039C, strain RIC1, stronger effect = lower value 0.991 | S. cerevisiae deletion strains, locus YLR058C, strain SHM2, stronger effect = lower value 1.01 | S. cerevisiae deletion strains, locus YLR102C, strain apc9, stronger effect = lower value 0.997 | S. cerevisiae deletion strains, locus YLR113W, strain HOG1, stronger effect = lower value 1 | S. cerevisiae deletion strains, locus YLR262C, strain YPT6, stronger effect = lower value 1.03 | S. cerevisiae deletion strains, locus YLR268W, strain sec22, stronger effect = lower value 1.03 | S. cerevisiae deletion strains, locus YLR330W, strain CHS5, stronger effect = lower value 1.02 | S. cerevisiae deletion strains, locus YLR342W, strain FKS1 (second series), stronger effect = lower value 1.01 | S. cerevisiae deletion strains, locus YLR371W, strain rom2, stronger effect = lower value 1.01 | S. cerevisiae deletion strains, locus YLR418C, strain cdc73, stronger effect = lower value 1.02 | S. cerevisiae deletion strains, locus YML016C, strain PPZ1, stronger effect = lower value 1.01 | S. cerevisiae deletion strains, locus YML032C, strain rad52, stronger effect = lower value 1.03 | S. cerevisiae deletion strains, locus YML124C, strain tub3, stronger effect = lower value 1 | S. cerevisiae deletion strains, locus YMR078C, strain ctf18, stronger effect = lower value 1.01 | S. cerevisiae deletion strains, locus YMR223W, strain ubp8, stronger effect = lower value 1 | S. cerevisiae deletion strains, locus YMR263W, strain SAP30, stronger effect = lower value 1.02 | S. cerevisiae deletion strains, locus YMR307W, strain GAS1, stronger effect = lower value 0.998 | S. cerevisiae deletion strains, locus YNL067W, strain RPL9B, stronger effect = lower value 1.03 | S. cerevisiae deletion strains, locus YNL128W, strain TEP1, stronger effect = lower value 1.02 | S. cerevisiae deletion strains, locus YNL153C, strain GIM3, stronger effect = lower value 1.02 | S. cerevisiae deletion strains, locus YNL183C, strain NPR1, stronger effect = lower value 0.949 | S. cerevisiae deletion strains, locus YNL233W, strain BNI4, stronger effect = lower value 1.01 | S. cerevisiae deletion strains, locus YNL250W, strain rad50, stronger effect = lower value 1 | S. cerevisiae deletion strains, locus YNL271C, strain bni1, stronger effect = lower value 1.02 | S. cerevisiae deletion strains, locus YNL298W, strain CLA4, stronger effect = lower value 1.02 | S. cerevisiae deletion strains, locus YNL307C, strain MCK1, stronger effect = lower value 1.01 | S. cerevisiae deletion strains, locus YNL322C, strain KRE1, stronger effect = lower value 1.01 | S. cerevisiae deletion strains, locus YNR052C, strain pop2, stronger effect = lower value 1.01 | S. cerevisiae deletion strains, locus YOL006C, strain TOP1, stronger effect = lower value 1.05 | S. cerevisiae deletion strains, locus YOL012C, strain htz1 1.07 | S. cerevisiae deletion strains, locus YOL147C, strain pex11, stronger effect = lower value 1.01 | S. cerevisiae deletion strains, locus YOR061W, strain CKA2, stronger effect = lower value 1.01 | S. cerevisiae deletion strains, locus YOR069W, strain VPS5, stronger effect = lower value 1.01 | S. cerevisiae deletion strains, locus YOR136W, strain idh2, stronger effect = lower value 1.01 | S. cerevisiae deletion strains, locus YOR144C, strain elg1, stronger effect = lower value 0.998 | S. cerevisiae deletion strains, locus YOR184W, strain ser1, stronger effect = lower value 1.02 | S. cerevisiae deletion strains, locus YOR231W, strain MKK1, stronger effect = lower value 0.993 | S. cerevisiae deletion strains, locus YOR316C, strain cot1, stronger effect = lower value 1.01 | S. cerevisiae deletion strains, locus YPL055C, strain LGE1, stronger effect = lower value 1.06 | S. cerevisiae deletion strains, locus YPL241C, strain CIN2, stronger effect = lower value 1.01 | S. cerevisiae deletion strains, locus YPL256C, strain CLN2, stronger effect = lower value 0.989 | S. cerevisiae deletion strains, locus YPR119W, strain clb2, stronger effect = lower value 1.01 | S. cerevisiae deletion strains, locus YPR141C, strain kar3, stronger effect = lower value 1.01 | S. cerevisiae deletion strains, locus YPR163C, strain tif3, stronger effect = lower value 1.02 | S. cerevisiae deletion strains, locus YPR167C, strain met16, stronger effect = lower value 1.01 | S. cerevisiae deletion strains, strain wtn01, stronger effect = lower value 1.04 | S. cerevisiae strains, strain wild type, stronger effect = lower value 1.02

From PubChem BioAssay AID1159580 (chemical genetic matrix, 2015)
